Data on 35 compounds can be found in PubChem BioAssay (NCATS).

Test [1] can be described thus: A High-Content qHTS Against Drug Library for the Identification of Small Molecules that Inhibit DYT1 Early Onset Primary Dystonia-Associated Cell Pathology (AID 1645839; calls by dose curve; also: potency is read from the fitted curve at half-maximal effect). The note with it: HEK293 Flp-In EGFP-delE TorsinA, punctate imaging, 48 h; series mostly up to 46.1 µM. Summed up:
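Flp-In T-REx 293 cells with tetracycline-inducible EGFP-delE hTOR1A (WT EGFP-hTOR1A as reference), 800 cells/well; compound added with tetracycline, 48 h at 37 C. Fixed, permeabilized cells imaged; %pathology (punctate TorsinA) primary, cell count counterscreen.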
For orientation: qHTS replaces the single test concentration by a dilution series.

The target of test [2] is Cytochrome P450 2D6 (Homo sapiens) (UniProt P10635). Briefly: Cytochrome P450 family 2 subfamily D member 6 (CYP2D6) small molecule antagonists: luciferase biochemical (cell-free) qHTS assay (AID 1645840). Also: nearly all actives have a fitted effect of over 55% in size. Also: potency is read from the fitted curve at half-maximal effect. As to activity change, negative = inhibition: % is scaled to controls: 0 for no effect and ±100 for the full control effect. The note with it: P450-Glo CYP2D6 enzyme, luciferin luminescence, 1 h; series mostly up to 57.4 µM. The essentials:
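P450-Glo luminescent screen: recombinant CYP2D6 enzyme–proluciferin substrate mix preincubated with compound 10 min at room temperature, then NADPH regeneration added for 1 h at room temperature. Detection reagent added for 20 min; luciferin light read as relative luminescence units.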

Test [3] addresses Cytochrome P450 2C9 (Homo sapiens) (UniProt P11712). Briefly: Cytochrome P450 family 2 subfamily C member 9 (CYP2C9) small molecule antagonists: luciferase biochemical (cell-free) qHTS assay (AID 1645842). Also: nearly all actives have a fitted effect of over 55% in size. Also: potency is read from the fitted curve at half-maximal effect. As to activity change, negative = inhibition: % is scaled to controls: 0 for no effect and ±100 for the full control effect. The note with it: P450-Glo CYP2C9 enzyme assay, luciferin luminescence; series mostly up to 57.4 µM. The essentials: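 Luminescence, after 20 min with luciferin detection reagent, reflected CYP2C9 turnover during a 1 h NADPH-driven reaction at 37C. Enzyme-substrate mix contained 0.4% bovine serum albumin and was preincubated with compound 10 min at room temperature.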

Test [4] can be described thus: Primary qHTS for inhibitors of nuclear receptor binding SET domain protein 2 (NSD2) in an isogenic RCH-ACV NSD2 p.E1099K mutant (9B) (AID 1645876; active = well fitted curve in the direction sought with a large enough effect; an effect the other way counts as inactive or inconclusive; also: nearly all actives have a fitted effect of over 70% in size; also: potency is read from the fitted curve at half-maximal effect). The note with it: RCH-ACV (leukaemia line) NSD2 E1099K (9B) viability, CellTiter-Glo, 72 h; series mostly up to 44.9 µM.
Test [5] concerns the target Cytochrome P450 3A4 (Homo sapiens) (UniProt P08684). Briefly: Cytochrome P450 family 3 subfamily A member 4 (CYP3A4) small molecule antagonists: luciferase qHTS assay (AID 1645841). Also: nearly all actives have a fitted effect of over 45% in size. Conditions: P450-Glo CYP3A4 enzyme assay, luciferin luminescence; series mostly up to 57.4 µM. Summed up:
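P450-Glo CYP3A4 enzyme with proluciferin substrate preincubated 10 min with compound at room temperature, then NADPH regeneration 1 h. Luciferin detection reagent added for 20 min; luminescence recorded. Ketoconazole positive control.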

Each structure is given as a SMILES string. Values joined by “and” are separate entries in the source; they are usually repeats but may differ in a detail not shown here. Equal values may be shown once. Results filed as inconclusive are left out. A number with no mark means an inactive call. Active and inactive are the calls of the source. Unless noted, calls follow the shape of the dose curve; as a rule, active = well fitted curve in the direction sought with a large enough effect in the repeat runs; inconclusive = weak or mixed curves; inactive = no such curve, though single readings can be large; an effect the other way counts as inactive or inconclusive. *1 amine or outer side, *2 acyl side, *3 side chain or, on linkers, in order; H or OH if unused. Where a SMILES comes first, the peptide text is derived from it. Bridges are numbered along the chain shown (N, C = ends). [ ]: non-standard residue; d: D form. The star is where a group is joined. ξ: configuration not given here. X10 = NC1=NCCC(C(N[*:1])C(=O)[*:2])N1; ΔAla(3-NHCONH2) = NC(=O)NC=C(N)C(=O)O; ξβ3hOrn = NCCCC(N)CC(=O)*; Dap = NC[CH](N)C(=O)O

Sequence of Cytochrome P450 2C9 (Homo sapiens) (P11712 whole entry, looked up): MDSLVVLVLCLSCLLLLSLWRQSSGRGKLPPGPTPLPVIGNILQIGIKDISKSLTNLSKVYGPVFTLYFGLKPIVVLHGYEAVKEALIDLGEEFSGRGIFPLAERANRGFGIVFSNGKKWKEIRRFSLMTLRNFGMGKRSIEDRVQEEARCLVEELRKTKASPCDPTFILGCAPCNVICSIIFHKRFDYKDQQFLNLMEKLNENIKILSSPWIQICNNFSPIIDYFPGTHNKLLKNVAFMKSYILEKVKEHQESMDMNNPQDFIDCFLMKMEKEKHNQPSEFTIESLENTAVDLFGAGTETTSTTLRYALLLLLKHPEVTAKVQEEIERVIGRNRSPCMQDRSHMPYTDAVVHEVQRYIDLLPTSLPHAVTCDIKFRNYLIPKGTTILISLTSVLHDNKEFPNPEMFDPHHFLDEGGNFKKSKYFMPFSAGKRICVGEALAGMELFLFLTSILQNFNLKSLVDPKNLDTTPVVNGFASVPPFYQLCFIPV
Sequence of Cytochrome P450 2D6 (Homo sapiens) (P10635 whole entry, looked up): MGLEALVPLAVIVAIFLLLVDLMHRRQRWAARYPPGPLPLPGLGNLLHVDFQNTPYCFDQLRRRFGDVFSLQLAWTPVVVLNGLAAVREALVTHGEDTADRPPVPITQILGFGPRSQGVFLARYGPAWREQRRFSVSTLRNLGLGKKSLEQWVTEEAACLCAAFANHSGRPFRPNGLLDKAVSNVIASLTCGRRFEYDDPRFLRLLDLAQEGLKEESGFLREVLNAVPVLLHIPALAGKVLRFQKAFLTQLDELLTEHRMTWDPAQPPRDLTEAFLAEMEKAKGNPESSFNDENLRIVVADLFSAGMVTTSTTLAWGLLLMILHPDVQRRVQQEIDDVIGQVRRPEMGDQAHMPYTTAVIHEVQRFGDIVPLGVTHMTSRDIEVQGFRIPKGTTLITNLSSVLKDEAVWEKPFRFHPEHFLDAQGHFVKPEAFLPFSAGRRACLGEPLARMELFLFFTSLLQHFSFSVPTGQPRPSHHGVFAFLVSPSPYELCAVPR
Sequence of Cytochrome P450 3A4 (Homo sapiens) (P08684 whole entry, looked up): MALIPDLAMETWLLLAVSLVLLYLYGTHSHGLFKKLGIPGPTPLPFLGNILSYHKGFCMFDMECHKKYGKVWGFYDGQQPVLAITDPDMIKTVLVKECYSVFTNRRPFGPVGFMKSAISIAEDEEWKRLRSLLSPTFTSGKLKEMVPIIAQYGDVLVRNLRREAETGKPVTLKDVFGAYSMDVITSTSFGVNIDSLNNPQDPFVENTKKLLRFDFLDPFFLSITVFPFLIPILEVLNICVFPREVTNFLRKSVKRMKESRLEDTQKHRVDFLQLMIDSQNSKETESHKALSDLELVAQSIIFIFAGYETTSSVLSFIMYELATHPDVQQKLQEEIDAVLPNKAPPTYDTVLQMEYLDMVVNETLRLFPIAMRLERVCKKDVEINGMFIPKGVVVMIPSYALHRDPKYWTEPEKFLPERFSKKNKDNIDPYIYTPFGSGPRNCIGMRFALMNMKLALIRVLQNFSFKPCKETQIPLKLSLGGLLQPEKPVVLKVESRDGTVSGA

On to `C=CCOc1cc(Cl)ccc1C(=O)NCCN(CC)CC`, for which the Potency result in test [1], in test [3] and in test [4] was “inactive” each time. Besides, the Potency in test [2] is 0.275 µM (active).

As to `C/C(=N\O)[C@@H](C)NCC(C)(C)CN[C@H](C)/C(C)=N/O`, the Potency entry in test [1], in test [2], in test [3] and in test [4] was “inactive” in each case.

As to `CC(C)(C)C(O)/C=C/c1ccc2c(c1)OCO2` (centres undefined), the Potency result in test [1] and in test [4] was “inactive” throughout. Also, the values for the Potency in test [2] and in test [3] were 11 µM (active) and 3.09 µM (active), respectively.

Take `Nc1ccc(O)cc1`: the Potency result in test [1] and in test [4] was “inactive” each time. Besides, the Potency in test [2] is 6.17 µM (active); in test [3] it was 15.5 µM (active).

Regarding `CC(C)NC(=O)c1ccc(C=O)cc1`, the Potency entry in test [1], in test [2], in test [3] and in test [4] was “inactive” throughout.

Consider `COC(=O)c1cc(S(N)(=O)=O)ccc1OC`, for which the Potency entry in test [1], in test [2], in test [3] and in test [4] was “inactive” in each case.

As to `Cc1ccc2c(Cl)cc(Cl)c(O)c2n1`, the Potency result in test [1], in test [2], in test [3] and in test [4] was “inactive” throughout.

Turning to `CCn1ccc(NS(=O)(=O)c2ccc(N)cc2)nc1=O`, the Potency entry in test [1], in test [2], in test [3] and in test [4] was “inactive” each time.

On to `CC(C)C(C)(C)C(C)(C)C(C)(C)S`, for which the Potency entry in test [1], in test [2] and in test [4] was “inactive” each time.

As to `CC(=O)N1CCN(c2ccc(O)cc2)CC1`, the Potency entry in test [1] and in test [3] was “inactive” in each case.

For the compound `C1N2CN3CN1CN(C2)C3`, the Potency result in test [1] and in test [3] was “inactive” throughout.

In the case of `NS(=O)(=O)c1ccc(N2CCCCS2(=O)=O)cc1`, the Potency entry in test [1], in test [2], in test [3] and in test [4] was “inactive” in each case.

With `O=C(O)c1ccc(OCCN2CCCCC2)cc1`, the Potency entry in test [1], in test [2], in test [3] and in test [4] was “inactive” each time.

As to `CCOc1ccccc1OCC1CNCCO1` (centres undefined), the Potency entry in test [1], in test [2], in test [3] and in test [4] was “inactive” each time.

Take `O=C(c1cc(O)c(O)c(O)c1)c1ccc(O)c(O)c1O`: the Potency entry in test [1] and in test [3] was “inactive” throughout. For the same compound, in test [4], the Potency was 2.37 µM (active).

With `N#CC1(c2ccc(F)cc2)CCC(=O)CC1`, the Potency result in test [1], in test [2], in test [3] and in test [4] was “inactive” throughout.

Turning to `CCCCCCCCCCCCCCCC[N+](C)(C)Cc1ccccc1`, the Potency is 22.4 µM (active) in test [1], 0.195 µM (active) in test [2] and 0.75 µM (active) in test [4].

Regarding `CC(C)(C)C(=O)OCOC(=O)C1N2C(=O)CC2S(=O)(=O)C1(C)C` (centres undefined), the Potency result in test [1], in test [2] and in test [4] was “inactive” in each case.

Turning to `CN(C(=O)C(Cl)Cl)c1ccc(OC(=O)c2ccco2)cc1`, the Potency entry in test [1], in test [2] and in test [4] was “inactive” throughout.

Take `CC(=O)O[C@@H]1C(=O)O[C@@H]2[C@H]1OC(=O)[C@@H]2OC(C)=O`: the Potency entry in test [1] and in test [3] was “inactive” each time.

For the compound `NCCCC(N)CC(=O)NCC1NC(=O)C(CO)NC(=O)C(N)CNC(=O)C(C2CCN=C(N)N2)NC(=O)C(=CNC(N)=O)NC1=O` (stereo not drawn) (H-[Dap]S[Dap](ξβ3hOrn)[ΔAla(3-NHCONH2)][X10]; lactam 1-C; configuration not given here), the % pathology change, negative = correction in test [1] was -14.9% [at 0.369 µM]. The figures for the activity change, negative = inhibition in test [5] and in test [3] were -11.7% [at 0.91 µM] and 7.44% [at 0.91 µM], respectively. In addition, the outcome in test [4] was “inactive [at 0.588 µM]”.

Take `Nc1nnnn1-c1ccccc1`: the Potency entry in test [1], in test [2] and in test [4] was “inactive” in each case.

For `CCOC(=O)[C@H](CCc1ccccc1)N[C@@H](C)C(=O)N(CC(=O)O)C1Cc2ccccc2C1`, the Potency result in test [1] is “inactive”. The Potency in test [3] was 19.5 µM (active).

For the compound `Clc1ccc2c(c1)Nc1ccccc1S2`, the Potency entry in test [1], in test [2] and in test [4] was “inactive” each time.

Take `CCOCCn1c(C2CCN(CCc3ccc(C(C)(C)C(=O)O)cc3)CC2)nc2ccccc21`: the Potency entry in test [1] and in test [3] was “inactive” each time.

In the case of `CC(=O)N(c1onc(C)c1C)S(=O)(=O)c1ccc(N)cc1`, the Potency result in test [1], in test [2], in test [3] and in test [4] was “inactive” throughout.

On to `CC(=O)N[C@@H](CCC(N)=O)C(=O)O`, for which the Potency result in test [1], in test [2], in test [3] and in test [4] was “inactive” each time.

In the case of `CCC(=O)Oc1ccc2c(c1)CC[C@@H]1[C@@H]2CC[C@@]2(C)[C@H]1C[C@@H](OC(=O)CC)[C@@H]2OC(=O)CC`, in test [1], the Potency result was “inactive”. Further, the Potency in test [3] is 8.71 µM (active).

Consider `CO/N=C(\C(=O)O)c1csc(NC(=O)CCl)n1`, for which the Potency result in test [1], in test [2], in test [3] and in test [4] was “inactive” each time.

`C1=CC2C3C=CC(C3)C2C1` (centres undefined): the Potency result in test [1], in test [2], in test [3] and in test [4] was “inactive” throughout.

Turning to `Cc1cnc(NS(=O)(=O)c2ccc(N)cc2)nc1`, the Potency entry in test [1], in test [2], in test [3] and in test [4] was “inactive” throughout.

For `CC(C)(C)NCC(O)COc1ccccc1OCC1CCCO1` (centres undefined), the Potency entry in test [1], in test [3] and in test [4] was “inactive” in each case. In test [2], the Potency is 6.17 µM (active).

On to `COC(=O)/C=C\C(=O)OC`, for which the Potency result in test [1], in test [2], in test [3] and in test [4] was “inactive” in each case.

As to `COc1c(C)c2c(c(O)c1C/C=C(\C)CCC(=O)OCCN1CCOCC1)C(=O)OC2`, the Potency entry in test [1] was “inactive”. For the same compound, the Potency in test [2] is 13.8 µM (active); in test [4], 473 nM (active) and 525 nM (active).

Turning to `CC(C)NCCCC1(C(N)=O)c2ccccc2-c2ccccc21`, the Potency result in test [1] and in test [4] was “inactive” each time. Also, the Potency in test [2] was 3.89 µM (active).
